The source of these data is PubChem BioAssay (NCATS).

Test [1] in a line: AP1 Signaling Pathway (AID 357; active = well fitted curve in either direction with a large enough effect, not every such curve was filed as active;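 also: ME-180 reporter cells stimulated with EGF at its EC50 level; % is scaled to controls: 0 for no effect and ±100 for the full control effect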). Conditions: ME-180 AP-1-bla reporter, EGF-induced, beta-lactamase ratio, 5 h. The gist of the method: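 Modulation of EGF-driven AP-1 transcription was assessed with a beta-lactamase reporter in ME-180 cells. Compound and EC50 EGF were co-incubated 5 hours at 37 °C before 2.5-hour CCF4 loading at room temperature and dual-emission reading.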
For test [2], the target named is Cytochrome P450 1A2 (Homo sapiens) (UniProt P05177). Nature of the test: p450-cyp1a2 (AID 410; calls by dose curve; also: potency is read from the fitted curve at half-maximal effect;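 as to activity change, negative = inhibition: -100% = full effect of reference inhibitor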). Conditions: recombinant CYP1A2, luciferin-ME demethylation, luminescence; series mostly up to 57 µM. In short, it runs like this:
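Luminescent readout of luciferin formed from Luciferin-ME by human CYP1A2; data normalized against complete inhibition by 57 uM furafylline. Enzyme 20nM, substrate 100uM at Km, 100mM KPO4 buffer, 60 min reaction at room temperature.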

The target of test [3] is Mitogen-activated protein kinase 10 (Mus musculus) (UniProt Q61831). Nature of the test: JNK3 AlphaScreen Assay (AID 530; active = well fitted curve in either direction with a large enough effect, not every such curve was filed as active;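 also: kinase came from lysate of stimulated human HepG2 cells; signal reports phosphorylation of biotinylated GST-cJun 1-79 at Ser73 with 10 µM ATP; % is scaled to controls: 0 for no effect and ±100 for the full control effect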). Conditions: JNK3 lysate, c-Jun phosphorylation; series mostly up to 57.1 µM. The gist of the method:
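Pre-activated (IL-1β/TNFα) JNK3 in HepG2 lysates phosphorylates biotin-GST-cJun(1-79), 10 uM ATP; anti-phospho-cJun(Ser73) AlphaScreen read at room temperature, pH 7.6 Tris buffer. Compounds pre-incubated 15 min as titrations.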
A general note: Bead proximity is the source of the signal in Alpha formats.

The target of test [4] is 3',5'-cyclic-AMP phosphodiesterase 4B (Homo sapiens) (UniProt Q07343). The experiment in a line: qHTS Assay for Inhibitors of PDE-IV (AID 607; active = well fitted activation curve with a large enough effect in the main read-out, with a control signal flat, not every such curve was filed as active; also: % of control where 0% means no effect). The note with it: HEK293 ACTOne CNG channel cells, membrane potential fluorescence; series mostly up to 22.9 µM. The gist of the method:
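Cell-based read-out of cAMP via a modified cyclic nucleotide-gated channel and membrane potential dye (535/590 nm) in HEK293 cells expressing PDE4 endogenously. Compounds tested up to 22.9 uM final; 100 uM RO 20-1724 reference.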
On the technique in general: In qHTS, concentration-response curves come from the screen itself.

Test [5] concerns the target Pyruvate kinase (Leishmania mexicana) (UniProt Q27686). Nature of the test: qHTS Validation Assay for Inhibitors of Leishmania Mexicana Pyruvate Kinase (AID 945).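 Also: 0% = DMSO only neutral control wells.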 Conditions: purified L. mexicana pyruvate kinase, enzyme activity, E451W mutant enzyme; series mostly up to 57.5 µM. The gist of the method:
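qHTS eight-point titrations against 0.2 nM LmPYK (E451W) in imidazole buffer pH 7.2 with 0.5 mM PEP, 0.1 mM ADP; 1 h, room temperature. Readout: PKLight luminescence, normalized to neutral DMSO wells.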

Test [6] concerns the target Alpha-galactosidase A (Homo sapiens) (UniProt P06280). Nature of the test: Counterscreen for Glucocerebrosidase Inhibitors: qHTS Assay for Human alpha-Galactosidase at pH 4.5 (AID 992). Also: 0% is about no effect. Conditions: purified enzyme, fluorogenic substrate; series mostly up to 76.9 µM. The gist of the method: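 Quantitative HTS: compounds tested from 0.7 nM up to 77 uM against 2 nM enzyme with 80 uM 4-MU alpha-D-galactopyranoside. The 20 min room-temperature reaction is stopped with 1M NaOH/1M glycine, pH 10.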
For orientation: The purpose of a counterscreen is to sort out artefacts and off-target activity.

For test [7], the target named is alpha-glucosidase (Oryza sativa, rice) (UniProt Q653V4). The experiment in a line: Counterscreen for Glucocerebrosidase Inhibitors: qHTS Assay for Rice alpha-Glucosidase at pH 5.0 (AID 997).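 Also: 0% = full activity with enzyme and -100% = basal without enzyme.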 Conditions: rice alpha-glucosidase enzyme activity; series mostly up to 76.9 µM. The gist of the method: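 Rice alpha-glucosidase (4 nM final) with 400 uM 4-methylumbelliferyl-alpha-D-glucopyranoside in citrate buffer pH 5.0, 20 min at room temperature, stopped at pH 10; fluorescence 365/440 nm, compounds 0.7 nM–77 uM, AC50 from Hill fits.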

Test [8] can be described thus: qHTS Assay for Lipid Storage Modulators (AID 1519; calls by dose curve). The note with it: Drosophila S3 cells, BODIPY lipid droplet/cell ratio, laser cytometry, cells loaded with oleic acid; for activity change, negative = inhibition: at 25.7 µM (top of the series). In short, it runs like this:
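Cells seeded at 5,000 per well were treated with compounds over a concentration series and loaded with oleic acid (400 uM, as added). Lipid droplet fluorescence (488 nm excitation, 500-530 nm channel) was read by laser-scanning cytometry and normalized to 20 uM Triacsin C.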

In test [9] the target is ATP-dependent 6-phosphofructokinase (Trypanosoma brucei brucei) (UniProt O15648). The experiment in a line: qHTS Assay to Find Inhibitors of T. brucei phosphofructokinase: hit validation (AID 492961).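 Also: luminescence reports ADP formed as PFK phosphorylates fructose-6-phosphate with ATP; % is scaled to controls: 0 for no effect and ±100 for the full control effect.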 The note with it: T. brucei PFK, ADP-Glo luminescence; series mostly up to 24.3 µM. The gist of the method: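 Compounds titrated; %activity normalized to 0x and 1x enzyme controls, curve-fitted. Readout: ADP-Glo luminescence after 45 min room-temperature reaction of 1.25 nM PFK, 0.1 mM ATP, 0.5 mM F6P, pH 8.0.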
ATP-dependent 6-phosphofructokinase (Trypanosoma brucei brucei), sequence (O15648 whole entry, looked up): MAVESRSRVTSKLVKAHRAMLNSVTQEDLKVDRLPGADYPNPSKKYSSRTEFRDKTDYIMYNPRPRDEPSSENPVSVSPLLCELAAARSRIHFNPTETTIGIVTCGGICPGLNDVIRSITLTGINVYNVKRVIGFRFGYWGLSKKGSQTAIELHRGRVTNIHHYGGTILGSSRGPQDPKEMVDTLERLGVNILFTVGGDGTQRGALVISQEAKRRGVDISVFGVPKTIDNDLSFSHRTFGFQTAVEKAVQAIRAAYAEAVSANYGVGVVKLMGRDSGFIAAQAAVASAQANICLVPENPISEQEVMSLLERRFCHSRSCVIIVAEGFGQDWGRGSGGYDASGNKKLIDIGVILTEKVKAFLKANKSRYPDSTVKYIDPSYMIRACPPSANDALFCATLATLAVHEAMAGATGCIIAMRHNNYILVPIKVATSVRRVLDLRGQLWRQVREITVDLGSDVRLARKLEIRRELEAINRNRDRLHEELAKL

Test [10] has as its target Ubiquitin carboxyl-terminal hydrolase 1 (Homo sapiens) (UniProt O94782). Nature of the test: Inhibitors of USP1/UAF1: Pilot qHTS (AID 504865). Also: nearly all actives have a fitted effect of over 35% in size. Also: potency is read from the fitted curve at half-maximal effect. The note with it: purified USP1/UAF1, Ub-rhodamine cleavage fluorescence; series mostly up to 54.9 µM. The gist of the method: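 USP1/UAF1 complex (1nM) preincubated with compound 15 min at room temperature, then Ub-Rho substrate (150nM final) added. Fluorescence read kinetically at 480/540 nm, 6 reads every 60 seconds. Buffer: 50mM HEPES pH 7.8, 0.5mM EDTA, 0.1 mg/ml BSA, 1mM TCEP, 0.01% Tween-20.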

The target in test [11] is Luciferin 4-monooxygenase (Photinus pyralis) (UniProt P08659). The experiment in a line: Biochemical firefly luciferase enzyme assay for NPC (AID 624030).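 Also: purified P. pyralis luciferase at 10 nM with luciferin and ATP substrate; 0% = DMSO and -100% = full luciferase inhibition by PTC124 control; nearly all actives have a fitted effect of over 70% in size.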 Conditions: purified P. pyralis luciferase, luminescence, 5 min; series mostly up to 58.6 µM. In short, it runs like this:
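Purified P. pyralis luciferase at 10 nM in 50 mM Tris Acetate (final), luminescence read within 5 minutes of enzyme addition to compounds. Activity normalised to PTC124 versus DMSO; concentration-response curves classed by r2, magnitude and activity.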

A short description of test [12]: qHTS profiling for inhibitors of Plasmodium falciparum proliferation (AID 504749). Also: potency is read from the fitted curve at half-maximal effect.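 As to activity, negative = inhibition: 0% = DMSO vehicle and full inhibition = artemisinin control.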 As to all read-outs here: nearly all actives have a fitted effect of over 60% in size. The note with it: P. falciparum in erythrocytes, SYBR Green DNA, 72 h; for activity, negative = inhibition: at 28.7 µM (top of the series). In short, it runs like this: (§1)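 P. falciparum-infected erythrocytes (0.3% parasitemia, 2.5% hematocrit) incubated with compound 72 h at 37 C, 5% CO2. Parasite DNA detected by SYBR Green after lysis, overnight at room temperature; normalised to 0.29 uM artemisinin and DMSO.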

Another test deals with AS120. The test is described as above. The note with it: P. falciparum in erythrocytes, SYBR Green DNA, 72 h; series mostly up to 28.7 µM. The gist of the method:
as §1

For another test, the system named is CP238. Described as above. The note with it: P. falciparum in erythrocytes, SYBR Green DNA, 72 h; series mostly up to 12.8 µM. The gist of the method:
as §1

The subject of a further test is CP265. The test is described as above. The note with it: P. falciparum in erythrocytes, SYBR Green DNA, 72 h; series mostly up to 12.8 µM. In short, it runs like this: as §1
A further test deals with FAB9. Described as above. The note with it: P. falciparum in erythrocytes, SYBR Green DNA, 72 h; series mostly up to 12.8 µM. In short, it runs like this: as §1
A short description of test [13]: NFAT Signaling Pathway (AID 444; active = well fitted curve in either direction with a large enough effect, not every such curve was filed as active;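 also: carbachol stimulus at about its EC50 of 1 µM final; % is scaled to controls: 0 for no effect and ±100 for the full control effect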). Conditions: Jurkat NFAT-bla M1, carbachol, beta-lactamase ratio, 5 h; at 7.69 µM (top of the series) unless noted. In short, it runs like this: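 Jurkat cells with NFAT-driven β-lactamase reporter and co-expressed M1 receptor, stimulated with carbachol (final 1 uM, ~EC50), compound titration, 5 h at 37 °C. CCF4 loaded 1 h at RT; 460/530 nm ratio gave %activity and AC50.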

Test [14] in a line: Stat Signaling Pathway (AID 446; active = well fitted curve in either direction with a large enough effect, not every such curve was filed as active). Conditions: ME-180 SIE beta-lactamase reporter, IL-6 stimulated, 5 h. In short, it runs like this:
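Reporter line: ME-180 cervical carcinoma, SIE-beta-lactamase. Treatment: compound with 40 pM IL-6, 5 hrs, 37 C, in low-serum OPTI-MEM with 10 mM HEPES pH 7.3. Detection: 460/530 nm fluorescence.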

The target of test [15] is Glucocorticoid receptor (Homo sapiens) (UniProt P04150). Nature of the test: GR-GFP Redistribution (AID 450;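 active = compounds whose dose series gives a full or clear partial fitted curve of increased nuclear translocation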; also: potency is read from the fitted curve at half-maximal effect). Conditions: U2OS GR-GFP nuclear translocation, laser cytometry, 2 h.
Glucocorticoid receptor (Homo sapiens), sequence (P04150 whole entry, looked up, the tested form may be a part): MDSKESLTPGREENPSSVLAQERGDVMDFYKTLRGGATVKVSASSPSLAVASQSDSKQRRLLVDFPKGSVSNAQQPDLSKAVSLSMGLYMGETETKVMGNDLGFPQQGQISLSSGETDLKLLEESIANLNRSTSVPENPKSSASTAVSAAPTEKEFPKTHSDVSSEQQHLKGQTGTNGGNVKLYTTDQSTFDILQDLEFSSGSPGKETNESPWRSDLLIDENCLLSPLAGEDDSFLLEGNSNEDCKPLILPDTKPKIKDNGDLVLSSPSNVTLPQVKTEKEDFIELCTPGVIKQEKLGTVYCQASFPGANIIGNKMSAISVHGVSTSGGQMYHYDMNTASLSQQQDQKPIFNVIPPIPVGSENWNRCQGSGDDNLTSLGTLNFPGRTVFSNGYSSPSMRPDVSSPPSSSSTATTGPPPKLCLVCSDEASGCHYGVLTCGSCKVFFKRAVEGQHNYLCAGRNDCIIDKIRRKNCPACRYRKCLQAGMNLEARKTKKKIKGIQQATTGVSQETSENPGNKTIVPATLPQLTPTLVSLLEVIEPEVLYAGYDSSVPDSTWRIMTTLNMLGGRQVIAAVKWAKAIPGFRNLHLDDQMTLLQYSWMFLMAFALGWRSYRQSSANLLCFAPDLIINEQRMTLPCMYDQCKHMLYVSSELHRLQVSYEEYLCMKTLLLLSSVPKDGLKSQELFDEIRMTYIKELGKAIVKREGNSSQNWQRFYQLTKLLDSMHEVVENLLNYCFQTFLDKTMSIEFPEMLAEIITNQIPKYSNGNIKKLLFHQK
For test [16] the target is unchanged. Nature of the test: GR-EFC Redistribution (AID 451; calls by dose curve; also: potency is read from the fitted curve at half-maximal effect). Conditions: CHO-K1 GR-EFC translocation, beta-gal luminescence, 2 h. In short, it runs like this: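 CHO-K1 cells expressing nuclear EA and GR-ED fragments of b-gal; compounds titrated up to 46 uM final, 2 h at 37 C. GR nuclear translocation read as complemented b-gal luminescence after 1 h RT detection.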

[17] abbreviates: measured here: cell count channel max response.
[18] abbreviates: measured here: lipid channel max response.
Setting [19] is: at 7.69 µM (top of the series) unless noted.

“And” between values parts separate entries of the source, which are not always exact repeats. Identical values can stand only once. Records with an inconclusive call do not appear. The source made the active and inactive calls. Unless noted, calls follow the shape of the dose curve; as a rule, active = well fitted curve in the direction sought with a large enough effect; inconclusive = small, poorly fitted or top-dose-only effect, or another doubt; inactive = no such curve, though single readings can be large; an effect the other way counts as inactive or inconclusive.

Pyruvate kinase (Leishmania mexicana), sequence (Q27686 2-499 E452W): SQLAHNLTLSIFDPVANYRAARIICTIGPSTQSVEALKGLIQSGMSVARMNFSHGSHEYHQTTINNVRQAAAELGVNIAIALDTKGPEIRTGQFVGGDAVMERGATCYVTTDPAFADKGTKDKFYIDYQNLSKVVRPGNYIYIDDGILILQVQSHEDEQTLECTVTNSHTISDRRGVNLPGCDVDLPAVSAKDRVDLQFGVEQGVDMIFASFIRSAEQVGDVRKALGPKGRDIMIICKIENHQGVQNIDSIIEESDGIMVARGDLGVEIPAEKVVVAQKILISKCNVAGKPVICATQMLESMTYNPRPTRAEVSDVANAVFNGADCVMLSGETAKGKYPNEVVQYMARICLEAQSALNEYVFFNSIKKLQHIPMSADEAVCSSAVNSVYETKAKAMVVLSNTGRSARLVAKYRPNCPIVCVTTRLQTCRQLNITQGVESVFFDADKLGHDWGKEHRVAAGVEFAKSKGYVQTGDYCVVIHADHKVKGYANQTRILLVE
Cytochrome P450 1A2 (Homo sapiens), sequence (P05177 whole entry, looked up): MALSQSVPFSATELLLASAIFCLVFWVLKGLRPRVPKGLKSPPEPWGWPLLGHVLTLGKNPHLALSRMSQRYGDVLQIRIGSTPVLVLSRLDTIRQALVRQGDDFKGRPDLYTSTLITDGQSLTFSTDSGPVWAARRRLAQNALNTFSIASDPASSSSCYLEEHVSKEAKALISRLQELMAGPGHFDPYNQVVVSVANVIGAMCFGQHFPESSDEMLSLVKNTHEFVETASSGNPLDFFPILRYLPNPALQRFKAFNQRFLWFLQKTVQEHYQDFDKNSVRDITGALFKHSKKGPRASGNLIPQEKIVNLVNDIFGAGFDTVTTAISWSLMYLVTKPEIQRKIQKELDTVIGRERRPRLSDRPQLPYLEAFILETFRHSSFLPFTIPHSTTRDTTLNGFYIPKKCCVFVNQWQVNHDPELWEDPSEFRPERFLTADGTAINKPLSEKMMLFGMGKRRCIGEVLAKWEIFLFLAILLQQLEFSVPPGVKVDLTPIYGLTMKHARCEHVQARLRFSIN
3',5'-cyclic-AMP phosphodiesterase 4B (Homo sapiens), sequence (Q07343 whole entry, looked up): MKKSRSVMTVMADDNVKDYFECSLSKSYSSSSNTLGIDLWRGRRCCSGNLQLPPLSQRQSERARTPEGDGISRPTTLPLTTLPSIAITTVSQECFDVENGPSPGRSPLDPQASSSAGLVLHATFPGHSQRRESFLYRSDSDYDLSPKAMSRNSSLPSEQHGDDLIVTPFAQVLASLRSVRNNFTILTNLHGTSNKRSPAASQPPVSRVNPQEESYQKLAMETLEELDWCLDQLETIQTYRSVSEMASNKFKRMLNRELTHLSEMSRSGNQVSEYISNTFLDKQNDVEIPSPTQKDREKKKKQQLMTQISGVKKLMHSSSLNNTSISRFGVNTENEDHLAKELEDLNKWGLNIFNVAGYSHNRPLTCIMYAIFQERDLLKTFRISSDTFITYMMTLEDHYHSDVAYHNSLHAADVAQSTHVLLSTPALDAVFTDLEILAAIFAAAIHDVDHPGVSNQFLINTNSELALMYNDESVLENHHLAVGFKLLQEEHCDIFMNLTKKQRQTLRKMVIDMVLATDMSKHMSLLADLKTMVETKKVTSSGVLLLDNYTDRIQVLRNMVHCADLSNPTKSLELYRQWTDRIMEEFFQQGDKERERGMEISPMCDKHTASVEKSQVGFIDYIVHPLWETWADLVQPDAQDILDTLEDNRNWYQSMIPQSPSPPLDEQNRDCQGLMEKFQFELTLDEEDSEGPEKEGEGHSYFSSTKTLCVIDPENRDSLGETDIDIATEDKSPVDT
Alpha-galactosidase A (Homo sapiens), sequence (P06280 whole entry, looked up): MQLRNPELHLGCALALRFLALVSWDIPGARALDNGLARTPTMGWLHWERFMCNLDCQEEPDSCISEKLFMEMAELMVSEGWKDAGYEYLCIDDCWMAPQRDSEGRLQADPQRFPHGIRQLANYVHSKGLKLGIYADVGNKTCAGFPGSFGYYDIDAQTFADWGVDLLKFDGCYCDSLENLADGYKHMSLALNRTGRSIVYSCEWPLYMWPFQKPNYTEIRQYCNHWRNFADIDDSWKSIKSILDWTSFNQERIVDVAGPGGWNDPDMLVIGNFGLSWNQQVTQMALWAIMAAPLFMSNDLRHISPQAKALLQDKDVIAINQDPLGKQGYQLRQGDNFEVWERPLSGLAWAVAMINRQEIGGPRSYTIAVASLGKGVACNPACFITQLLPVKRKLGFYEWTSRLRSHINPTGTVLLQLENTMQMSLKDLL
Ubiquitin carboxyl-terminal hydrolase 1 (Homo sapiens), sequence (O94782 whole entry, looked up): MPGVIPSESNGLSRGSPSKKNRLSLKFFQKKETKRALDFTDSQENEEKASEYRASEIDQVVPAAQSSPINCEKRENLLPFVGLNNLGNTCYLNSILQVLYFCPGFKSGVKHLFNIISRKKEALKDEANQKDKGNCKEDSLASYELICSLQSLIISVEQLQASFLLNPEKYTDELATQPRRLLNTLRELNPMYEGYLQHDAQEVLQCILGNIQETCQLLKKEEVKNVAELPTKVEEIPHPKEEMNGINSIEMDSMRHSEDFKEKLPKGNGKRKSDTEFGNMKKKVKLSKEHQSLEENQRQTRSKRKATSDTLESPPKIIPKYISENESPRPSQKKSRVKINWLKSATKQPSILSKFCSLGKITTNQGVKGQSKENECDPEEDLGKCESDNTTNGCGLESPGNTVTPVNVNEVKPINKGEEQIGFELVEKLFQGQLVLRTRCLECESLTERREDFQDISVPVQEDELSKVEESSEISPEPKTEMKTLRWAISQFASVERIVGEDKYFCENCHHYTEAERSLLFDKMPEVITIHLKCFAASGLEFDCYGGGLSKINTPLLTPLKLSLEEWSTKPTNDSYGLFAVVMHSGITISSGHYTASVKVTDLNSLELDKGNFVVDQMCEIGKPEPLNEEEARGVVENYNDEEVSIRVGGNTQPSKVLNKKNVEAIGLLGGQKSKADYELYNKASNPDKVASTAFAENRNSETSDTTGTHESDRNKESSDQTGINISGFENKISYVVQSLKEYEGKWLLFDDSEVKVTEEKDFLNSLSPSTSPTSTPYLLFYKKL
Luciferin 4-monooxygenase (Photinus pyralis), sequence (P08659 whole entry, looked up): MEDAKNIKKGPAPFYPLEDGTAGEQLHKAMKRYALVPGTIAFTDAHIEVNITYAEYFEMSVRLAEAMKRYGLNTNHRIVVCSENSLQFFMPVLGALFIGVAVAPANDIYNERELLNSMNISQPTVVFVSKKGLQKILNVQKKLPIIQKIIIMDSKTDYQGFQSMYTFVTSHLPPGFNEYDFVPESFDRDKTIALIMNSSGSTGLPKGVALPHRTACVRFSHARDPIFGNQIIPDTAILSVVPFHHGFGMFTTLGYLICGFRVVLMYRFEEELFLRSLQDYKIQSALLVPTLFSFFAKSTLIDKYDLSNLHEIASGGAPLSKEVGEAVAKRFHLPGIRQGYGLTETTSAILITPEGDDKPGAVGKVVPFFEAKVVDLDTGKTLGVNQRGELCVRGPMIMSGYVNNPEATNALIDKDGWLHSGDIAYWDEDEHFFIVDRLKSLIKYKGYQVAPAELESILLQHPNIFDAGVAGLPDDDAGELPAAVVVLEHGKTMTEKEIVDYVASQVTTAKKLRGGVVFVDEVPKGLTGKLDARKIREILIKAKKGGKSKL

For the compound `CCN(CC)CCC[C@H](C)Nc1c2ccc(Cl)cc2nc2ccc(OC)cc12`, the activity change, negative = inhibition is 28.6% (inactive) in test [1] (at 17.2 µM (top of the series)), 21.9% (inactive) in test [1] (at 38 µM (top of the series)) and -0.0943% (inactive) in test [8]. In addition, the Potency in [2] was 2 µM (active) and 1 µM (active); in test [10] it was 31.6 µM (active); in [12] (parasite line A), 0.224 µM (active); in [12] (parasite line B) it was 0.282 µM (active); in the test with AS120, 0.794 µM (active); in the test with CP238 it was 1.12 µM (active). Also, the Potency was 0.891 µM (active) in the test on CP265 and 0.447 µM (active) with FAB9. Moreover, the Potency result in [3] and in [4] was “inactive” each time. Besides, the result in [5], in test [6], in test [7], in [9] and in test [11] was inactive. Besides, the max response was -11.8% in test [8] (setting [17]) and -13% in [8] (setting [18]).

For `CCN[C@@H]1C[C@H](C)S(=O)(=O)c2sc(S(N)(=O)=O)cc21`, the activity change, negative = inhibition in test [1] (setting [19]) was -11.2% [at 17.2 µM] (inactive); in test [13] it was -16.8% [at 17.2 µM] (inactive); in test [8], -5.41% (inactive). Further, the Potency result (in [2]; in test [3]; in test [4]; with AS120; in the test on CP238; with CP265) was “inactive” throughout. Also, the Potency entry in the test on FAB9 was “inactive”. Besides, the activity, negative = inhibition in test [14] (setting [19]) is -13.1% [at 17.2 µM] (inactive); in test [12] (parasite line A) it was 7.35% (inactive); in test [12] (parasite line B), 9.64% (inactive). In addition, the Potency in test [15] and in test [16] was > 20.6 µM (inactive) in each case. Besides, the max response is -1.77% in test [8] (setting [17]) and -5.35% in [8] (setting [18]). Further, the compound was classed as inactive in test [9] and in test [11].

For `CN(C)CC[C@H](c1ccc(Br)cc1)c1ccccn1`, the activity change, negative = inhibition in [1] (at 17.2 µM (top of the series)) was 0.671% (inactive); in [1] (at 38 µM (top of the series)), 15.7% (inactive) and 25.3% (inactive); in test [8], -2.32% (inactive). In addition, the Potency entry in test [2], in test [3], in [4] and in test [10] was “inactive” each time. Further, the results for the activity, negative = inhibition in test [14] (at 17.2 µM (top of the series)) and in [14] (at 38 µM (top of the series)) were -5.49% (inactive) and -29.8% (inactive), respectively. In addition, the compound was called inactive in test [5], in test [6] and in test [7]. Besides, the max response is -4.35% in test [8] (setting [17]) and -5.95% in [8] (setting [18]).
